The values below come from PubChem BioAssay.

Test [1] concerns Wnt5a (protein binding on small-molecule microarray). As to the kind of experiment: Wnt5a binders on small-molecule microarray, primary screen, biophysical, 635/667 nm fluorescence (AID 1142).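 Also: fluorescence read at 667 nm with signal to noise per printed feature.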 The conditions noted are these: 635 nm fluorescence, higher = more signal.
Test [2] in a line: cell viability in Huh7 cells, primary screen, cytotoxicity control for HCV replication inhibitor project, CellTiter-Glo luminescence, basal, 48 h (AID 1143).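 Also: Huh7 hepatoma cells carrying a hepatitis C replication reporter with no stimulus; test concentration not given here.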 The conditions noted are these: Huh7 HCV replicon, CellTiter-Glo luminescence, 48 h, higher = more signal, called active from +8 up or from −8 down unless noted. A general note: ATP-based viability assays read luminescence as a measure of living cells.

The nature of test [3]: P. aeruginosa biofilm formation inhibitors, primary screen, PAO1 strain, BacTiter-Glo luminescence, LB-PBS (AID 1144). The following applies: 12 h, higher = more signal.
The nature of test [4]: CREB reporter modulators without forskolin, primary screen, cell-based, PC12, CRE-LacZ reporter, unstimulated (AID 1145). The following applies: no forskolin, luminescence, 4.5 h; higher = more signal, called active from +8 up or from −8 down unless noted.
Test [5] can be described thus: CREB reporter modulators under forskolin, primary screen, cell-based, PC12, CRE-LacZ reporter, forskolin-stimulated (AID 1146).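 Also: PC12 cells with 6xCRE LacZ reporter stimulated by forskolin 10 µM; beta-galactosidase reporter signal reflecting CREB driven transcription.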 The following applies: luminescence, 4.5 h; higher = more signal, called active from +8 up or from −8 down unless noted.
In test [6] the target is Streptavidin (Streptomyces avidinii) (UniProt P22629). The experiment in a line: streptavidin binders on small-molecule microarray, primary screen, artefact control for SMM compound annotation, biophysical, 635/667 nm fluorescence (AID 1147).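 Also: signal reflects streptavidin binding to arrayed compounds as a control protein.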 The following applies: streptavidin binding, higher = more signal.
Streptavidin (Streptomyces avidinii), sequence (P22629 whole entry, looked up): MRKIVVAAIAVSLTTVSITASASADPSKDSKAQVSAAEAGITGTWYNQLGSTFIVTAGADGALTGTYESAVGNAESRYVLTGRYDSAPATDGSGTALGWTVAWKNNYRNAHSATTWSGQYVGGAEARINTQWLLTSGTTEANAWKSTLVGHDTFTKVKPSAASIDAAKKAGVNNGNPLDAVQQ
Test [7] can be described thus: small-molecule binders of probe aInhba, primary screen, biochemical, small-molecule microarray, 635/667 nm fluorescence (AID 1148).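 Also: score merges 667nm spot fluorescence with signal-to-noise for antibody binding to printed compounds.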 The conditions noted are these: higher = more signal; small-molecule microarray, probe aInhba, fluorescence unless noted.
Test [8] deals with Torsin-1A (Homo sapiens) (UniProt O14656). The experiment in a line: torsin A binders from cell lysate, primary screen, small-molecule microarray, wild-type, 635/667 nm (AID 1149). The conditions noted are these: COS7 hTOR1A-WT lysate, 635 nm fluorescence, higher = more signal.
Torsin-1A (Homo sapiens), sequence (O14656 whole entry, looked up): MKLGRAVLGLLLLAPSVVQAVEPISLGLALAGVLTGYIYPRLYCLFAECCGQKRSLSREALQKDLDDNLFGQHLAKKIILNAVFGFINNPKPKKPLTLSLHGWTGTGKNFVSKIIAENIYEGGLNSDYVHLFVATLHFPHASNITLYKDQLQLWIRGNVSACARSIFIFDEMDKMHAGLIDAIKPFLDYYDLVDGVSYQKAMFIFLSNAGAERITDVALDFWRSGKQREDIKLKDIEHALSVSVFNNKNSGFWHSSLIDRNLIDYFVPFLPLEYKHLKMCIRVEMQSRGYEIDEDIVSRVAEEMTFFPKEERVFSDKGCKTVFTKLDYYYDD
The target is the same in test [9]. As to the kind of experiment: small-molecule binders of mutant TOR1A in lysate, primary screen, cell lysate, small-molecule microarray, COS7 lysate, 635/667 nm fluorescence (AID 1150).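 Also: score pools 667 nm emission and signal to noise measuring lysate protein binding.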 The following applies: COS7 hTOR1A mutant lysate, 635 nm fluorescence, higher = more signal.
For test [10], the system named is Sonic hedgehog protein (Shh). As to the kind of experiment: small-molecule binders of Shh protein, primary screen, biochemical, small-molecule microarray, 635/667 nm fluorescence (AID 1151).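 Also: Shh protein binding to compounds spotted on small-molecule microarray slides; score combines spot fluorescence intensity with signal-to-noise across triplicate slides.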 The conditions noted are these: small-molecule microarray binding, 635 nm fluorescence; higher = more signal.
Test [11] in a line: E. coli DRC41 culture turbidity changes, primary screen, E. coli filamentation inducer project, strain DRC41, OD650, 48 h (AID 1152).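 Also: E. coli MC1000 strain DRC41 lacking acrAB efflux pump and sulA.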 The conditions noted are these: E. coli DRC41 (acrAB sulA); higher = more signal, called active from +8 up or from −8 down unless noted.
The nature of test [12]: small-molecule binders of probe aLefty1, primary screen, biochemical, small-molecule microarray, 635/667 nm fluorescence (AID 1153).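 Also: score merges spot fluorescence with signal-to-noise ratio from the scanned slide images.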 The conditions noted are these: higher = more signal; small-molecule microarray, probe aLefty1, fluorescence unless noted.
Test [13] is described as follows: PSAC antagonists in infected red cells, primary screen, cell-based, P. falciparum Indochina, OD700, 1 h (AID 1154). The conditions noted are these: P. falciparum Indochina infected RBC osmotic lysis; higher = more signal, called active from +8 up or from −8 down unless noted.
Test [14] can be described thus: PSAC antagonists in infected red cells, primary screen, cell-based, P. falciparum Indochina, OD700, 2 h (AID 1155).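 Also: lysis reports solute entry through the parasite surface anion channel PSAC; channel blockers reduce lysis of infected cells.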 The conditions noted are these: P. falciparum Indochina infected erythrocytes, osmotic lysis OD700; higher = more signal, called active from +8 up or from −8 down unless noted.
The nature of test [15]: osmotic lysis modulators in infected erythrocytes, primary screen, PSAC antagonist project, cell-based, P. falciparum Indochina, OD700, 3 h (AID 1156). The conditions noted are these: higher = more signal, called active from +8 up or from −8 down unless noted.
Test [16] is described as follows: PSAC antagonists in infected red cells, primary screen, cell-based, P. falciparum Indochina, OD700, 18 h (AID 1157). The following applies: P. falciparum Indochina infected erythrocytes, osmotic lysis OD700, 18 h; higher = more signal, called active from +8 up or from −8 down unless noted.
Test [17] can be described thus: modulators of S6 phosphorylation in cells, primary screen, cell-based, A549, cytoblot, luminescence, serum-stimulated (AID 1158).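 Also: serum-stimulated A549 lung adenocarcinoma cells; signal is phosphorylated S6 detected by cytoblot immunostaining with HRP secondary.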 The conditions noted are these: A549 phospho-S6 cytoblot, 5 h, higher = more signal.
Test [18] has as its target NADPH oxidase 2 (Homo sapiens) (UniProt P04839). The experiment in a line: NOX2-dependent H2O2 signal modulators, primary screen, NOX inhibitor project, cell-based, HEK293-NOX2, PMA-stimulated, Amplex Red fluorescence (AID 1159). Also: test concentration not given here. The following applies: 45 min; higher = more signal, called active from +8 up or from −8 down unless noted.
The target of test [19] is NADPH oxidase 4 (Homo sapiens) (UniProt Q9NPH5). As to the kind of experiment: NOX4-dependent H2O2 signal modulators, primary screen, NOX inhibitor project, cell-based, HEK293-NOX4, tetracycline-induced, Amplex Red fluorescence (AID 1160). The conditions noted are these: 45 min; higher = more signal, called active from +8 up or from −8 down unless noted.
NADPH oxidase 4 (Homo sapiens), sequence (Q9NPH5 whole entry, looked up): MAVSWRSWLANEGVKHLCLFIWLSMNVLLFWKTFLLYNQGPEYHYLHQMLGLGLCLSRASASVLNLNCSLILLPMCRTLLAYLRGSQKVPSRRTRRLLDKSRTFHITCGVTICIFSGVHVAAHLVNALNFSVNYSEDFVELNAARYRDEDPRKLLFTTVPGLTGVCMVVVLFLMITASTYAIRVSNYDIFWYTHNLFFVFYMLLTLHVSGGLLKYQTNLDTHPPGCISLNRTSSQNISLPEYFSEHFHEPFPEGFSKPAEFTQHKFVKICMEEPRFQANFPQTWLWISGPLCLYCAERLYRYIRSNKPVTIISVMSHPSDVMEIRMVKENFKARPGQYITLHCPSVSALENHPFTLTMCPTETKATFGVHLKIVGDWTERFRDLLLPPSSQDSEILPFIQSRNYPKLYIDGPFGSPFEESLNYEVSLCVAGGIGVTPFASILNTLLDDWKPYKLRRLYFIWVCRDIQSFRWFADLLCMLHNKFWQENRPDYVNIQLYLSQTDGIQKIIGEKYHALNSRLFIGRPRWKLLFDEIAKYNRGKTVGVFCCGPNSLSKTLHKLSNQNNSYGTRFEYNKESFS
The target of test [20] is NADPH oxidase 5 (Homo sapiens) (UniProt Q96PH1). The experiment in a line: NOX5-dependent H2O2 signal modulators, primary screen, NOX inhibitor project, cell-based, HEK293-NOX5, Amplex Red fluorescence (AID 1161). The following applies: HEK293-NOX5, ionomycin, 45 min, higher = more signal.
NADPH oxidase 5 (Homo sapiens), sequence (Q96PH1 whole entry, looked up): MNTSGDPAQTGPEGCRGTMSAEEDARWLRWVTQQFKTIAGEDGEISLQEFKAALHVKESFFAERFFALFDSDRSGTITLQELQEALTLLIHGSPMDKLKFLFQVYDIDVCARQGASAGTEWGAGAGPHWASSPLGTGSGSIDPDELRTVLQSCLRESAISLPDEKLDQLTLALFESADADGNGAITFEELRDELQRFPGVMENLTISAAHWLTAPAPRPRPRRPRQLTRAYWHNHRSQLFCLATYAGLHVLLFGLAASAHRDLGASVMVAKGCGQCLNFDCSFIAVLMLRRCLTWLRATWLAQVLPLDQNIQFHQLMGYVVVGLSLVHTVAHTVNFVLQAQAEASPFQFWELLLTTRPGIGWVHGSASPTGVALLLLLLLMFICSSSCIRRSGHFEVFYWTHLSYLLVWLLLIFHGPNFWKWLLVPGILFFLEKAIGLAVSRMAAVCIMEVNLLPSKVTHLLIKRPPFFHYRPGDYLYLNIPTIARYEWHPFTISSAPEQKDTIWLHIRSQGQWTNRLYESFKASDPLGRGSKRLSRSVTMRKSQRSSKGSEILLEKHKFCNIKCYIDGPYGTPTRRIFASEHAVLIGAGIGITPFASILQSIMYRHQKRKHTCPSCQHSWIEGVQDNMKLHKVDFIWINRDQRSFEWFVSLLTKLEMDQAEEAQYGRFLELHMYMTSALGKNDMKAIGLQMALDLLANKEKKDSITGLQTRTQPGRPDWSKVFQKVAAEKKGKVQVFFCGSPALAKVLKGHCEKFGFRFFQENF

Activity calls are given as the source filed them. Unless noted, no rule for the calls is given here.

NADPH oxidase 2 (Homo sapiens), sequence (P04839 whole entry, looked up): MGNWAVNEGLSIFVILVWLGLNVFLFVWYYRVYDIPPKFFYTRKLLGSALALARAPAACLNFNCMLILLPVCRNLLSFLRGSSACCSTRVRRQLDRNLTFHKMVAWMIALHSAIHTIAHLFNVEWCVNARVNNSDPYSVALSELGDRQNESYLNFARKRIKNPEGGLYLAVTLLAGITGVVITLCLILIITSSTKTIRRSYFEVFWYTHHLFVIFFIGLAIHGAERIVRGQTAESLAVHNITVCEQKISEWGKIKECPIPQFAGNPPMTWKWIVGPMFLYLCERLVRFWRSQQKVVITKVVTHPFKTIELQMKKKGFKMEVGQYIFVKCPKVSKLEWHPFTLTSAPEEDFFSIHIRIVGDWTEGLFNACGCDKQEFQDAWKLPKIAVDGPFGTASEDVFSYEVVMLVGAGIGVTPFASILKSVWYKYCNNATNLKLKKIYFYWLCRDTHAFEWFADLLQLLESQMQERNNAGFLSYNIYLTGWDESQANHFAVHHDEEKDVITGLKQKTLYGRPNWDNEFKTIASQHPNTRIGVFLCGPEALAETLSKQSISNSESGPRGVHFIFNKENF

Turning to `COC(=O)[C@@]1(Cc2ccc(F)cc2)[C@H]2c3cc(C(=O)N(C)C)[nH]c3C[C@H]2CN1C(=O)c1ccccc1`, the composite z-score is 0.163 in [1]; 0.134 in test [6]; 0.143 [setting not given] in test [7]; 0.181 in the test with Torsin-1A (Homo sapiens) [8]; 0.252 with Torsin-1A (Homo sapiens) [9]; -0.879 in test [10]. Besides, the composite z-score in test [12] was 0.0738 [setting not given]. The z-score in [2] is -0.108 [setting not given] (inactive); in [3] it was 0.208 (inactive); in test [4], -0.754 [setting not given] (inactive); in test [5], -0.0669 [setting not given] (inactive); in test [11], -0.652 [setting not given] (inactive); in test [13] it was 1.37 [setting not given] (inactive). Besides, the z-score in test [14] was 0.0978 [setting not given] (inactive); in test [15] it was 0.219 [setting not given] (inactive); in [16] it was 0.641 [setting not given] (inactive); in test [17], -0.393; in [18] it was 0.33 [setting not given] (inactive); in [19] it was 0.502 [setting not given] (inactive). The compound also returned a z-score in test [20] of -0.936.

Consider `CCc1cc2c(nc1CC)CCN(CCC(C)=NOC)C2`, for which the composite z-score in test [1] is 0.148; in test [6] it was 0.496; in test [7], -0.0645; in the test with Torsin-1A (Homo sapiens) [8], 1.23; with Torsin-1A (Homo sapiens) [9], 1.57; in test [10] it was 1.05. Moreover, in [12], the composite z-score turned out to be 0.393. Also, the z-score was -0.295 (inactive) in [2]; -1.01 (inactive) in test [3]; 1.82 (inactive) in [4]; -0.26 (inactive) in test [5]; -1.88 (inactive) in test [11]; 1.69 (inactive) in test [13]. Besides, the z-score in test [14] is 1.29 (inactive); in [15] it was 0.194 (inactive); in test [16], 0.612 (inactive); in test [17], 0.481; in test [18] it was -0.0413 (inactive); in test [19] it was -1.48 (inactive). In test [20], this compound registered a z-score of 1.13.

In the case of `C=C(CC1(CNP(=O)(c2ccccc2)c2ccccc2)CC1)c1ccccc1`, the composite z-score is 0.0774 in test [1]; -0.0187 in [6]; 0.102 in test [7]; -0.27 with Torsin-1A (Homo sapiens) [8]; 0.449 with Torsin-1A (Homo sapiens) [9]; -1.31 in test [10]. Also, the composite z-score in test [12] was found to be 0.241. Further, the z-score is -0.649 (inactive) in test [2]; 0.366 (inactive) in test [3]; -0.182 (inactive) in test [4]; -0.418 (inactive) in test [5]; -0.822 (inactive) in test [11]; 1.41 (inactive) in [13]. Also, the z-score in test [14] is 0.453 (inactive); in [15], 1.07 (inactive); in test [16], 0.519 (inactive); in test [17] it was -0.254; in test [18], -0.335 (inactive); in [19], -0.4 (inactive). For the same compound, in test [20], the z-score was -2.42.

Consider `C[C@H]1O[C@H]2C3=C(C(=O)[C@@H]4O[C@@H]4[C@@H]3O)[C@@H]1[C@@H]1[C@@H](C)OC=C3[C@@H](O)[C@H]4O[C@H]4C(=O)[C@]312`, for which the composite z-score is -0.176 in test [1]; -0.418 in test [6]; -0.208 in [7]; 0.251 with Torsin-1A (Homo sapiens) [8]; -0.306 with Torsin-1A (Homo sapiens) [9]; 0.534 in test [10]. The compound further came in with a composite z-score in test [12] of -0.321. Also, the z-score in [2] was -3.24 (inactive); in [3], -1.61 (inactive); in [4] it was 1.65 (inactive); in test [5], 1.76 (inactive); in test [11] it was -0.209 (inactive); in [13], -0.49 (inactive). The z-score in test [14] is -0.569 (inactive); in test [15] it was 0.276 (inactive); in [16], -0.987 (inactive); in [17], 1.5; in test [18], -0.203 (inactive); in test [19], -0.0614 (inactive). The compound further had a z-score in test [20] of 0.441.

As for `C=C(CC1(C(C)NP(=O)(c2ccccc2)c2ccccc2)CC1)c1ccccc1` (stereo not given), the composite z-score was 0.41 in [1]; 0.416 in [6]; 0.122 in [7]; -1.03 with Torsin-1A (Homo sapiens) [8]; 0.0087 with Torsin-1A (Homo sapiens) [9]; 0.0881 in [10]. Further, in test [12], the composite z-score came out at 0.603. Further, the z-score in test [2] is -2.48 (inactive); in test [3], -0.917 (inactive); in test [4] it was 0.0109 (inactive); in [5] it was 1.49 (inactive); in test [11] it was -1.67 (inactive); in [13] it was 2.42 (inactive). Besides, the z-score was 0.809 (inactive) in [14]; 0.512 (inactive) in test [15]; 1.03 (inactive) in test [16]; 0.984 in test [17]; -0.412 (inactive) in [18]; -3.69 (inactive) in [19]. The same compound showed a z-score in [20] of -3.82.

With `CN1CCC(c2ccc(CO)cc2)=CC1c1cccs1` (stereo not given), the composite z-score in [1] was -0.113; in [6], -0.511; in test [7], -0.154; with Torsin-1A (Homo sapiens) [8], 0.175; in the test with Torsin-1A (Homo sapiens) [9], 0.367; in test [10] it was 1.7. For the same compound, the composite z-score in [12] is -0.0111. Besides, the z-score in test [2] is -1.33 (inactive); in test [3], 0.196 (inactive); in [4] it was 2.8 (inactive); in test [5] it was 0.158 (inactive); in test [11], -0.0115 (inactive); in test [13], 5.23 (inactive). Besides, the z-score in test [14] is 0.366 (inactive); in [15], 0.377 (inactive); in [16], 0.528 (inactive); in test [17] it was -0.594; in [18] it was -0.822 (inactive); in test [19], -1.01 (inactive). The z-score in test [20] was -1.21.

Consider `COC(=O)[C@H]1[C@@H](O)[C@@]2(O)c3c(OC)cc(OC)cc3O[C@@]2(c2ccc(OC)cc2)[C@@H]1c1ccccc1`, for which the composite z-score in test [1] was 0.226; in test [6] it was 0.442; in test [7] it was 0.0054; with Torsin-1A (Homo sapiens) [8], 0.0165; with Torsin-1A (Homo sapiens) [9], 0.295; in [10], 0.683. Moreover, the composite z-score in test [12] was -0.19. Further, the z-score was -4.75 (inactive) in [2]; -0.638 (inactive) in [3]; 1.82 (inactive) in [4]; 1.43 (inactive) in [5]; 0.662 (inactive) in [11]; 0.253 (inactive) in [13]. The z-score was 0.0987 (inactive) in [14]; -0.15 (inactive) in [15]; -0.219 (inactive) in test [16]; -1.37 in [17]; 0.0111 (inactive) in test [18]; -0.0152 (inactive) in test [19]. The compound further gave a z-score in test [20] of 0.219.

Regarding `CCCc1cc2c(n1CCO)C(C)C1CN(C(=O)c3ccccc3)C(C)(C(=O)OC)C21` (stereo not given), the composite z-score was 0.559 in [1]; 1.04 in test [6]; 0.414 in [7]; 0.726 with Torsin-1A (Homo sapiens) [8]; 1.02 with Torsin-1A (Homo sapiens) [9]; -0.898 in [10]. This compound also showed a composite z-score in test [12] of 0.549. The z-score is -0.938 (inactive) in test [2]; 0.251 (inactive) in test [3]; 1.74 (inactive) in [4]; 0.444 (inactive) in test [5]; -1.14 (inactive) in test [11]; 2.33 (inactive) in test [13]. Moreover, the z-score is 0.196 (inactive) in [14]; 0.101 (inactive) in test [15]; 0.618 (inactive) in test [16]; -0.199 in test [17]; 0.0961 (inactive) in test [18]; -2.55 (inactive) in [19]. This compound also returned a z-score in [20] of -2.35.
